Our source for the inhibition values is ChEMBL document CHEMBL1961873, “Compounds: GSK PKIS; Assays: Nanosyn kinase panel” (2012).

By inhibition is commonly meant the relative decrease from the control value, in per cent.

MAP kinase-interacting serine/threonine-protein kinase 2 (Homo sapiens), sequence (Q9HBH9 whole entry, looked up): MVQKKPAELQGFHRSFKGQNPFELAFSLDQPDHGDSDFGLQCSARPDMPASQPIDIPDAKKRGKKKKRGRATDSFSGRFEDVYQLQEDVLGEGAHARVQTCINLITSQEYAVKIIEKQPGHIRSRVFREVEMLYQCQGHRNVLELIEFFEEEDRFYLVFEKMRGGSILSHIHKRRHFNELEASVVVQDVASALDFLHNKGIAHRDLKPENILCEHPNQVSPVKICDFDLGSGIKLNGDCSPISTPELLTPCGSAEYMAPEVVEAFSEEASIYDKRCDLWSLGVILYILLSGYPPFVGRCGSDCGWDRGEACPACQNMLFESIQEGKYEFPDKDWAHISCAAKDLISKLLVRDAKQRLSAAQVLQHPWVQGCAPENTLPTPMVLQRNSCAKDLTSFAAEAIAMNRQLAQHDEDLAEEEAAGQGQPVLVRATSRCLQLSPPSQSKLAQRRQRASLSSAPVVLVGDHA

The target of one assay is MAP kinase-interacting serine/threonine-protein kinase 1 (Homo sapiens) (UniProt Q9BUB5). Particulars: at 1 µM.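 Also: each value is an averaged percent inhibition of MKNK1.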
MAP kinase-interacting serine/threonine-protein kinase 1 (Homo sapiens), sequence (Q9BUB5 whole entry, looked up): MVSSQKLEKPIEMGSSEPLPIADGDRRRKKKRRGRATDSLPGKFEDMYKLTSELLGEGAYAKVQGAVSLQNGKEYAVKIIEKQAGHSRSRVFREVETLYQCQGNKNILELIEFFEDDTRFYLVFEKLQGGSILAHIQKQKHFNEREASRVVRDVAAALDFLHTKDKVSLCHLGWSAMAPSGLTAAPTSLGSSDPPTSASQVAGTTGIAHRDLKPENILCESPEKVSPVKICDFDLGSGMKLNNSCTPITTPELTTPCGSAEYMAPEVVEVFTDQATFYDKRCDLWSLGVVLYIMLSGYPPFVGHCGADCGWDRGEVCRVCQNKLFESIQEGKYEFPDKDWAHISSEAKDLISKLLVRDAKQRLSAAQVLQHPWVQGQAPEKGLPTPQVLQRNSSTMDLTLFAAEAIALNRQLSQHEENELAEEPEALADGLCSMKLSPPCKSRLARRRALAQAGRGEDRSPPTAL
`CCS(=O)(=O)c1ccc(OC)c(Nc2ncc(-c3cccc(-c4ccccc4F)c3)o2)c1`: the inhibition is 4.69%.
Consider `C/C(Nc1ccc(S(N)(=O)=O)cc1)=C1/C(=O)Nc2ccccc21`, for which the inhibition came out at 3.04%.
On the same count and under the same terms, the value for `CN(C)CCOc1ccc(-c2cc(-c3ccc4c(c3)CCC4=NO)c(-c3ccncc3)o2)cc1` was 5.12%; that for `CCc1cccc(CC)c1/C=C/c1cncc(C(=O)NC)c1` was 3.27%; that for `COc1ccc2cc(-c3c(-c4ccncc4)nc(-c4ccc(S(C)(=O)=O)cc4C)n3C)ccc2c1` was 6.69%.
Same read-out and setting: the value for `CCS(=O)(=O)c1ccc(OC)c(Nc2ncc(-c3ccccc3Cl)o2)c1` was 5.2%; that for `COc1cc2ncn(-c3cc(OCCc4ccccc4)c(C(N)=O)s3)c2cc1OC` was 6.3%; that for `CN1CCN(CCCNc2nc3ccc(Oc4ccc(NC(=O)Nc5cc(C(F)(F)F)ccc5F)cc4)cc3[nH]2)CC1` was 15.5%.
Still for that read-out and setting: in the case of `Cc1ccc(NC(=O)c2ccoc2)cc1-c1ccc(C(=O)NCC2CC2)cc1` it was 4.75%.
Turning to `COc1ccc2cc(-c3c(-c4ccncc4)nc(-c4ccc([S+](C)[O-])cc4C)n3C)ccc2c1` (stereo not drawn), the inhibition stood at 10%.
Still for that read-out and setting: in the case of `O=C(NCC1CC1)c1ccc(-c2cccc(C(=O)NC3CC3)c2)cc1` it was 0.19%.
Same read-out and setting: the value for `O=C(Nc1n[nH]c2cc(-c3cc(F)ccc3F)ccc12)C1CC1` was 12.6%.
The same measure, in the same setting: in the case of `COc1cc(N2CCN(C(C)C)CC2)ccc1Nc1nc(Nc2ccc(F)cc2C(=O)NC[C@@H](O)CO)c2cc[nH]c2n1` it was 8.52%; in that of `NC(=O)c1cc(-c2ccncc2)cc(-c2ccccc2)c1N`, 9.56%; in that of `Fc1ccc(-c2ncn(C3CCNCC3)c2-c2ccnc(Oc3ccc4c(c3)OCO4)n2)cc1`, 7.62%.
As to `FC(F)(F)c1cccc(Nc2nccc(-c3cnn4nc(-c5ccccc5)ccc34)n2)c1`, the inhibition is 2.48%.
On the same count and under the same terms, the value for `COc1cc2ncn(-c3cc(OCc4ccccc4C(F)(F)F)c(C(C)=O)s3)c2cc1OC` was 5.46%; that for `Fc1ccc(-c2ncn(CCCN3CCOCC3)c2-c2ccncc2)cc1` was 0.15%.
Still for that read-out and setting: the value for `NS(=O)(=O)c1ccc(Nc2cc(-c3ccc(O)c(F)c3)n[nH]2)cc1` was 6.93%; that for `CN(C)CCCNc1nccc(-c2c(-c3ccc(F)cc3)nn3cc(C(F)(F)F)ccc23)n1` was 8.83%; that for `Fc1ccc(-c2c(-c3ccncc3)nc3n2CCS3)cc1` was 8.91%.
Same read-out and setting: in the case of `O=C(Nc1n[nH]c2nc(-c3ccco3)ccc12)C1CC1` it was 9.62%.
As for `C[C@@H](Oc1cc(-n2cnc3ccc(OCC4CCN(C)CC4)cc32)sc1C(N)=O)c1ccccc1Cl`, the inhibition worked out at 5.78%.
Still for that read-out and setting: the value for `c1ccc(-c2n[nH]cc2-c2ccnc(-c3ccc(OCCN4CCOCC4)cc3)c2)nc1` was 2.74%; that for `O=C1Nc2ccccc2/C1=C/Nc1ccc(-n2cncn2)cc1` was 14.8%.
Consider `c1ccc(Oc2ccc(Nc3ncc(-c4ccccc4)o3)cc2)cc1`, for which the inhibition turned out to be 4.15%.
On the same count and under the same terms, the value for `CCN(CC)Cc1ccc(Nc2nccc(-c3cnn4ncccc34)n2)cc1` was 9.82%; that for `Cc1ccc(C(=O)NC(C)C)cc1-c1ccc(C(=O)NCC2CC2)cc1` was -0.97%.
On the same count and under the same terms, the value for `COc1cc2ncn(-c3cc(OCc4cccs4)c(C(N)=O)s3)c2cc1OC` was 14.7%; that for `O=C(Nc1ccc(Oc2ccc3[nH]c(NC(=O)c4ccccc4)nc3c2)cc1)Nc1cc(C(F)(F)F)ccc1F` was 21%; that for `COc1ccc(-c2ccc3c(NC(=O)C4CC4)n[nH]c3n2)cc1` was 21.5%.
On the same count and under the same terms, in the case of `COc1cc(Nc2ncc3c(C)nc(-c4cccc(C(F)(F)F)c4)n3n2)cc(OC)c1OC` it was 7.34%; in that of `Fc1ccc(-c2ncn(C3CCNCC3)c2-c2ccnc(Oc3ccc(F)c(F)c3)n2)cc1`, 3.06%; in that of `NS(=O)(=O)c1ccc(N/N=C2\C(=O)Nc3ccc(C(=O)NCCCn4ccnc4)cc32)cc1`, 16.8%.

The next assay addresses MAP kinase-interacting serine/threonine-protein kinase 2 (Homo sapiens) (UniProt Q9HBH9). To be noted: at 0.1 µM.
As for `CCS(=O)(=O)c1ccc(OC)c(Nc2ncc(-c3cccc(-c4ccccc4F)c3)o2)c1`, the inhibition was 0.34%.
For the compound `C/C(Nc1ccc(S(N)(=O)=O)cc1)=C1/C(=O)Nc2ccccc21`, the inhibition was -1.74%.
As for `CN(C)CCOc1ccc(-c2cc(-c3ccc4c(c3)CCC4=NO)c(-c3ccncc3)o2)cc1`, the inhibition was 0.16%.
The same measure, in the same setting: the value for `CCc1cccc(CC)c1/C=C/c1cncc(C(=O)NC)c1` was 0.49%; that for `COc1ccc2cc(-c3c(-c4ccncc4)nc(-c4ccc(S(C)(=O)=O)cc4C)n3C)ccc2c1` was 1.75%; that for `CCS(=O)(=O)c1ccc(OC)c(Nc2ncc(-c3ccccc3Cl)o2)c1` was 0.17%.
Same read-out and setting: the value for `COc1cc2ncn(-c3cc(OCCc4ccccc4)c(C(N)=O)s3)c2cc1OC` was 0.86%.
On the same count and under the same terms, the value for `CN1CCN(CCCNc2nc3ccc(Oc4ccc(NC(=O)Nc5cc(C(F)(F)F)ccc5F)cc4)cc3[nH]2)CC1` was 0.67%.
For `Cc1ccc(NC(=O)c2ccoc2)cc1-c1ccc(C(=O)NCC2CC2)cc1`, the inhibition is -0.05%.
On the same count and under the same terms, the value for `COc1ccc2cc(-c3c(-c4ccncc4)nc(-c4ccc([S+](C)[O-])cc4C)n3C)ccc2c1` (stereo not drawn) was 0.98%.
The same measure, in the same setting: the value for `O=C(NCC1CC1)c1ccc(-c2cccc(C(=O)NC3CC3)c2)cc1` was -1.06%; that for `O=C(Nc1n[nH]c2cc(-c3cc(F)ccc3F)ccc12)C1CC1` was 1.25%.
On the same count and under the same terms, in the case of `COc1cc(N2CCN(C(C)C)CC2)ccc1Nc1nc(Nc2ccc(F)cc2C(=O)NC[C@@H](O)CO)c2cc[nH]c2n1` it was 1.03%; in that of `NC(=O)c1cc(-c2ccncc2)cc(-c2ccccc2)c1N`, 2.09%.
As to `Fc1ccc(-c2ncn(C3CCNCC3)c2-c2ccnc(Oc3ccc4c(c3)OCO4)n2)cc1`, the inhibition was 1.84%.
In the case of `FC(F)(F)c1cccc(Nc2nccc(-c3cnn4nc(-c5ccccc5)ccc34)n2)c1`, the inhibition turned out to be 0.22%.
Same read-out and setting: in the case of `COc1cc2ncn(-c3cc(OCc4ccccc4C(F)(F)F)c(C(C)=O)s3)c2cc1OC` it was 1.92%; in that of `Fc1ccc(-c2ncn(CCCN3CCOCC3)c2-c2ccncc2)cc1`, -1.39%; in that of `NS(=O)(=O)c1ccc(Nc2cc(-c3ccc(O)c(F)c3)n[nH]2)cc1`, 0.26%.
Same read-out and setting: in the case of `CN(C)CCCNc1nccc(-c2c(-c3ccc(F)cc3)nn3cc(C(F)(F)F)ccc23)n1` it was 0.89%; in that of `Fc1ccc(-c2c(-c3ccncc3)nc3n2CCS3)cc1`, 0.34%; in that of `O=C(Nc1n[nH]c2nc(-c3ccco3)ccc12)C1CC1`, 0.06%.
On the same count and under the same terms, in the case of `C[C@@H](Oc1cc(-n2cnc3ccc(OCC4CCN(C)CC4)cc32)sc1C(N)=O)c1ccccc1Cl` it was 1.96%; in that of `c1ccc(-c2n[nH]cc2-c2ccnc(-c3ccc(OCCN4CCOCC4)cc3)c2)nc1`, 3.62%.
Take `O=C1Nc2ccccc2/C1=C/Nc1ccc(-n2cncn2)cc1`: the inhibition was determined as 2.4%.
On the same count and under the same terms, the value for `c1ccc(Oc2ccc(Nc3ncc(-c4ccccc4)o3)cc2)cc1` was 0.86%; that for `CCN(CC)Cc1ccc(Nc2nccc(-c3cnn4ncccc34)n2)cc1` was 2.76%.
With `Cc1ccc(C(=O)NC(C)C)cc1-c1ccc(C(=O)NCC2CC2)cc1`, the inhibition is -0.04%.
As for `COc1cc2ncn(-c3cc(OCc4cccs4)c(C(N)=O)s3)c2cc1OC`, the inhibition is 3.17%.
Same read-out and setting: in the case of `O=C(Nc1ccc(Oc2ccc3[nH]c(NC(=O)c4ccccc4)nc3c2)cc1)Nc1cc(C(F)(F)F)ccc1F` it was 2.44%.
Still for that read-out and setting: in the case of `COc1ccc(-c2ccc3c(NC(=O)C4CC4)n[nH]c3n2)cc1` it was 1.32%.
Still for that read-out and setting: in the case of `COc1cc(Nc2ncc3c(C)nc(-c4cccc(C(F)(F)F)c4)n3n2)cc(OC)c1OC` it was 2.94%; in that of `Fc1ccc(-c2ncn(C3CCNCC3)c2-c2ccnc(Oc3ccc(F)c(F)c3)n2)cc1`, 1.28%; in that of `NS(=O)(=O)c1ccc(N/N=C2\C(=O)Nc3ccc(C(=O)NCCCn4ccnc4)cc32)cc1`, 3.98%.
